Shown are actives, neighbours in structure and some others; about 0.93% of the full set was active somewhere.
TAR Tat displ: HIV-1 TAR-Tat binding disruption; 100,000 tested, 0.6% active; AID 1259389; z-score (concentration not given with the values); HIV-1 TAR RNA, Tat peptide displacement FRET; stronger effect = higher value; active = z-score of 3 or more in at least 2 runs
CDC25B CDK2 inh: human CDC25B-CDK2/CyclinA binding inhibition; HTRF CDC25B-CDK2/CyclinA binding, anti-His/anti-Flag; stronger effect = higher value; z-score (concentration not given with the values); 94,000 tested, 0.72% active; AID 1259370; in the data active = z-score above about 3.2
A number is an active result.

COc1cccc(C2CC(=O)N3CN(Cc4ccco4)CSC3=C2C#N)c1 (stereo not drawn) was read as TAR Tat displ inactive and CDC25B CDK2 inh 15.
CCN1CCN(c2cc(Nc3ccc4c(c3)OCO4)c3c4c(onc24)-c2ccccc2C3=O)CC1 was read as TAR Tat displ inactive and CDC25B CDK2 inh inactive.
Screening CC(=O)N1N=C(c2cc(C3CC3)nc3ccccc23)OC1c1ccc2c(c1)OCO2 (stereo not drawn) returned TAR Tat displ 4.4.
`CC(CC(=O)Nc1ccc(F)c(Cl)c1)S(=O)(=O)c1ccc2c(c1)NC(=O)CS2` (stereo not drawn) gave TAR Tat displ inactive.
For CCOc1ccc(-c2noc(-c3ccc[nH]c3=O)n2)cc1OC the results were TAR Tat displ inactive and CDC25B CDK2 inh inactive.
For O=C1c2ccccc2-c2onc3c(N4CCOCC4)cc(Nc4ccc5c(c4)OCCO5)c1c23 the results were TAR Tat displ inactive and CDC25B CDK2 inh inactive.
Screening c1ccc(NC2=Nc3scc[n+]3[B-](c3ccccc3)(c3ccccc3)S2)cc1 returned CDC25B CDK2 inh inactive.
`Cc1cccc2c1Oc1nc(-c3ccccc3)nc(SCC(=O)O)c1C2` gave TAR Tat displ inactive and CDC25B CDK2 inh inactive.
For Cc1noc(C)c1C1CCCN1Cc1cc(Br)ccc1F (stereo not drawn) the results were TAR Tat displ inactive.
Screening O=C(CSc1ccc([N+](=O)[O-])cc1Cl)NCc1ccccc1 returned CDC25B CDK2 inh 15.
Screening CCCN1CCN(c2cc(NCC)c3c4c(onc24)-c2ccccc2C3=O)CC1 returned TAR Tat displ inactive and CDC25B CDK2 inh inactive.
Screening Cc1ccc2oc(-c3cc(Br)ccc3O)c(O)c(=O)c2c1 returned TAR Tat displ inactive and CDC25B CDK2 inh inactive.
`O=C1c2cccc3c(SCCO)ccc(c23)C(=O)N1CCc1ccccn1` gave CDC25B CDK2 inh 7.8.
Cc1cc(S(=O)(=O)n2nc(-c3ccccc3)cc2N)ccc1F was read as TAR Tat displ inactive and CDC25B CDK2 inh inactive.
Screening CN(C)C(CNC(=O)c1cc(=O)c2ccccc2o1)c1ccco1 (stereo not drawn) returned TAR Tat displ inactive and CDC25B CDK2 inh inactive.
`O=C(CSc1nc2c(cnn2-c2ccc(Cl)cc2)c(=O)[nH]1)NCC1CCCO1` (stereo not drawn) gave TAR Tat displ inactive.
Cc1cccc(C2Nc3cccc4cccc(c34)N2)c1 was read as TAR Tat displ inactive and CDC25B CDK2 inh inactive.
`CC(C)Nc1cc(N2CCN(CCO)CC2)c2noc3c2c1C(=O)c1ccccc1-3` gave TAR Tat displ 9.5 and CDC25B CDK2 inh inactive.
Screening CN1CCN(c2cc(NCC(=O)O)c3c4c(onc24)-c2ccccc2C3=O)CC1 returned TAR Tat displ inactive and CDC25B CDK2 inh 3.85.
`CCOC(=O)C1CCN(c2cc(NCCOC)c3c4c(onc24)-c2ccccc2C3=O)CC1` gave TAR Tat displ inactive and CDC25B CDK2 inh inactive.
Screening C=CCOc1ccc(CNc2ccc3[nH]c(=O)[nH]c3c2)cc1OC returned TAR Tat displ inactive and CDC25B CDK2 inh inactive.
CCOC(=O)c1c(N)n(-c2ccc(C)c(C)c2)c2nc3ccccc3nc12 was read as TAR Tat displ inactive and CDC25B CDK2 inh inactive.
Screening COc1ccc(NC(=O)CN2N=NC3C(=O)N(c4ccc(F)c(F)c4)C(=O)C32)cc1 (stereo not drawn) returned TAR Tat displ inactive.
CCOC(=O)C1CCN(c2cc(NCc3ccco3)c3c4c(onc24)-c2ccccc2C3=O)CC1 was read as TAR Tat displ inactive and CDC25B CDK2 inh 15.
Screening CC(C)=CCC/C(C)=C/CC/C(C)=C/CC/C(C)=C/CC/C(C)=C/CC/C(C)=C/CC/C(C)=C/CC/C(C)=C/CC/C(C)=C/CO returned TAR Tat displ 32.
For CC(C)(C)C1CCc2c(sc3nc(CCC(=O)N4CCC(C(N)=O)CC4)[nH]c(=O)c23)C1 (stereo not drawn) the results were TAR Tat displ inactive.
O=C(c1cccnc1)N(c1ccc2oc(=O)sc2c1)S(=O)(=O)c1cccc2cccnc12 was read as TAR Tat displ inactive and CDC25B CDK2 inh inactive.
Screening COc1ccc(Br)cc1C1CC(=O)N2CN(Cc3ccco3)CSC2=C1C#N (stereo not drawn) returned TAR Tat displ inactive and CDC25B CDK2 inh inactive.
COc1ccc2[nH]cc(/C=C/c3nc4ccccc4c(=O)n3-c3ccccc3)c2c1 was read as TAR Tat displ inactive and CDC25B CDK2 inh inactive.
CCOc1ccc2nc(NC(=O)c3csnn3)sc2c1 was read as TAR Tat displ inactive and CDC25B CDK2 inh inactive.
O=C(O)c1ccc2c(c1)C1C=CCC1C(c1ccc(F)cc1)N2 (stereo not drawn) was read as TAR Tat displ 10 and CDC25B CDK2 inh inactive.
Screening COc1ccc(C2CC(c3c(O)n(C)c(=O)n(C)c3=O)=Nc3ccccc3S2)cc1OC (stereo not drawn) returned TAR Tat displ inactive and CDC25B CDK2 inh 20.
`Cc1ccc(/C=C/c2nn3c(-c4ccco4)nnc3s2)cc1C` gave TAR Tat displ 16.6 and CDC25B CDK2 inh inactive.
CCc1ccc(C2CC(=O)N3CN(C4CCCCC4)CSC3=C2C#N)cc1 (stereo not drawn) was read as TAR Tat displ inactive and CDC25B CDK2 inh 3.9.
Cc1cc(S(=O)(=O)[C@H]2CS(=O)(=O)C[C@@H]2N2CCN(c3cccc(Cl)c3)CC2)ccc1F was read as TAR Tat displ inactive and CDC25B CDK2 inh inactive.
For NC(=O)CSc1cn(CC(=O)N2CCCC2)c2ccccc12 the results were TAR Tat displ inactive.
